Assay results published in PubChem BioAssay AID1159580 (chemical genetic matrix, 2015).
Screen size: about 5,500 compounds; about 2,000 (36%) were called active. Inconclusive results (about 18%) are left out. No stated cut-off is given here; in the data, active means normalized growth mostly below about 0.91 (no sharp cut-off); inconclusive means no clear call, values can overlap the other calls; inactive means mostly above about 0.92. Some of the results follow.

Assay: chemical genetic growth profiling, strain panel (AID 1159580);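 further: tested at 20 µM; growth read once vehicle control cultures reached saturation at 30 °C; 1 = growth at the plate median or of vehicle wells; lower values mean less growth of the strain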
Conditions: S. cerevisiae deletion strains, growth OD
[1] = locus YAR019C, strain CDC15, active compounds read low
[2] = locus YBL105C, strain PKC1, active compounds read low
[3] = locus YBR135W, strain CKS1, active compounds read low
[4] = locus YBR136W, strain MEC1, active compounds read low
[5] = locus YBR160W, strain CDC28, active compounds read low
[6] = locus YDL017W, strain CDC7, active compounds read low
[7] = locus YDL028C, strain MPS1, active compounds read low
[8] = locus YDL101C, strain DUN1, active compounds read low
[9] = locus YDL108W, strain KIN28, active compounds read low
[10] = locus YDL132W, strain cdc53, active compounds read low
[11] = locus YDL214C, strain PRR2, active compounds read low
[12] = locus YDR052C, strain DBF4, active compounds read low
[13] = locus YDR054C, strain cdc34, active compounds read low
[14] = locus YDR226W, strain ADK1, active compounds read low
[15] = locus YDR477W, strain SNF1, active compounds read low
[16] = locus YER123W, strain YCK3, active compounds read low
[17] = locus YER133W, strain GLC7, active compounds read low
[18] = locus YFL009W, strain cdc4, active compounds read low
[19] = locus YFL029C, strain CAK1, active compounds read low
[20] = locus YFR003C, strain YPI1, active compounds read low
[21] = locus YFR019W, strain FAB1, active compounds read low
[22] = locus YFR028C, strain CDC14, active compounds read low
[23] = locus YGR040W, strain KSS1, active compounds read low
[24] = locus YGR052W, strain FMP48, active compounds read low
[25] = locus YGR092W, strain DBF2, active compounds read low
[26] = locus YHR030C, strain SLT2, active compounds read low
[27] = locus YHR079C, strain IRE1, active compounds read low
[28] = locus YHR082C, strain KSP1, active compounds read low
[29] = locus YHR205W, strain SCH9, active compounds read low
[30] = locus YIL147C, strain SLN1, active compounds read low
[31] = locus YJL095W, strain BCK1, active compounds read low
[32] = locus YJL128C, strain PBS2, active compounds read low
[33] = locus YJL157C, strain FAR1, active compounds read low
[34] = locus YJR016C, strain ILV3, active compounds read low
[35] = locus YJR066W, strain TOR1 (second series), active compounds read low
[36] = locus YJR066W, strain TOR1, active compounds read low
[37] = locus YKL048C, strain ELM1, active compounds read low
[38] = locus YKL067W, strain YNK1, active compounds read low
[39] = locus YKL101W, strain HSL1, active compounds read low
[40] = locus YKL193C, strain SDS22, active compounds read low
[41] = locus YKL203C, strain TOR2, active compounds read low
[42] = locus YLR113W, strain HOG1, active compounds read low
[43] = locus YLR133W, strain CKI1, active compounds read low
[44] = locus YLR403W, strain SFP1, active compounds read low
[45] = locus YML070W, strain DAK1, active compounds read low
[46] = locus YMR001C, strain CDC5, active compounds read low
[47] = locus YMR205C, strain PFK2 (second series), active compounds read low
[48] = locus YMR277W, strain FCP1, active compounds read low
[49] = locus YNL006W, strain LST8, active compounds read low
[50] = locus YNL020C, strain ARK1, active compounds read low
[51] = locus YNL161W, strain CBK1, active compounds read low
[52] = locus YNL183C, strain NPR1, active compounds read low
[53] = locus YNL207W, strain RIO2, active compounds read low
[54] = locus YNL222W, strain SSU72, active compounds read low
[55] = locus YNL307C, strain MCK1 (second series), active compounds read low
[56] = locus YOL078W, strain AVO1, active compounds read low
[57] = locus YOL136C, strain PFK27, active compounds read low
[58] = locus YOR061W, strain CKA2, active compounds read low
[59] = locus YOR119C, strain RIO1, active compounds read low
[60] = locus YOR231W, strain MKK1, active compounds read low
[61] = locus YOR329C, strain SCD5, active compounds read low
[62] = locus YPL031C, strain PHO85, active compounds read low
[63] = locus YPL153C, strain RAD53, active compounds read low
[64] = locus YPL204W, strain HRR25, active compounds read low
[65] = locus YPL209C, strain IPL1, active compounds read low
[66] = locus YPL256C, strain CLN2, active compounds read low
[67] = locus YPR025C, strain CCL1, active compounds read low
[68] = locus YPR106W, strain ISR1, active compounds read low
[69] = locus YPR111W, strain DBF20, active compounds read low
[70] = strain NNK1, active compounds read low
[71] = strain TSCII, active compounds read low

Measured: normalized growth

Cc1nnsc1C(=O)NNc1c(Cl)cccc1Cl
inactive: [1] 0.975 | [2] 0.974 | [3] 0.976 | [4] 0.977 | [5] 0.973 | [6] 0.979 | [7] 0.978 | [8] 0.993 | [9] 0.981 | [10] 0.982 | [11] 0.951 | [12] 0.985 | [13] 0.982 | [14] 0.986 | [15] 0.959 | [16] 0.933 | [17] 0.97 | [18] 0.98 | [19] 0.972 | [20] 0.98 | [21] 0.958 | [22] 0.981 | [23] 0.926 | [24] 1.02 | [25] 0.952 | [26] 1.02 | [27] 0.982 | [28] 1.02 | [29] 0.942 | [30] 0.981 | [31] 0.992 | [32] 0.926 | [33] 0.939 | [34] 0.984 | [35] 0.926 | [36] 1.05 | [37] 0.958 | [38] 0.948 | [39] 0.905 | [40] 0.98 | [41] 1.02 | [43] 0.939 | [44] 0.935 | [45] 0.927 | [46] 0.978 | [47] 0.941 | [48] 0.98 | [49] 0.993 | [50] 0.946 | [51] 0.979 | [52] 0.983 | [53] 0.988 | [54] 0.973 | [55] 0.948 | [56] 0.978 | [57] 0.927 | [58] 0.927 | [59] 1.01 | [60] 0.925 | [61] 0.977 | [62] 0.971 | [63] 0.949 | [64] 0.952 | [65] 0.973 | [66] 0.921 | [67] 0.975 | [68] 0.965 | [69] 0.976 | [70] 0.978 | [71] 0.977
active: [42] 0.844

Cc1cc(Cl)ccc1NNC(=O)c1ccno1
inactive: [1] 0.974 | [2] 0.958 | [3] 0.981 | [4] 0.968 | [5] 0.966 | [6] 0.97 | [7] 0.979 | [8] 0.967 | [9] 0.97 | [10] 0.987 | [11] 0.933 | [12] 0.968 | [13] 0.961 | [14] 0.976 | [15] 0.944 | [16] 0.884 | [17] 0.938 | [18] 0.974 | [19] 0.96 | [20] 0.967 | [21] 0.925 | [22] 0.979 | [23] 0.917 | [24] 0.996 | [25] 0.912 | [26] 0.954 | [27] 1 | [28] 1 | [29] 0.902 | [30] 0.971 | [31] 0.931 | [32] 0.927 | [33] 0.919 | [34] 0.987 | [35] 0.87 | [36] 1.01 | [37] 0.912 | [38] 0.939 | [39] 0.903 | [40] 0.971 | [41] 0.978 | [42] 0.871 | [43] 0.908 | [44] 0.903 | [45] 0.903 | [46] 0.962 | [47] 0.938 | [48] 0.978 | [49] 0.975 | [50] 0.912 | [51] 0.972 | [52] 0.953 | [53] 0.966 | [54] 0.978 | [55] 0.907 | [56] 0.977 | [57] 0.889 | [58] 0.946 | [59] 0.977 | [60] 0.899 | [61] 0.963 | [62] 0.942 | [63] 0.916 | [64] 0.904 | [65] 0.958 | [66] 0.958 | [67] 0.975 | [68] 0.945 | [69] 0.957 | [70] 0.955 | [71] 0.972

Cc1cc(C(=O)NNc2ccc(F)cc2F)no1
inactive: [1] 0.972 | [2] 0.967 | [3] 0.971 | [4] 0.969 | [5] 0.964 | [6] 0.972 | [7] 0.977 | [8] 0.959 | [9] 0.973 | [10] 0.984 | [11] 0.938 | [12] 0.963 | [13] 0.952 | [14] 0.963 | [15] 0.95 | [16] 0.822 | [17] 0.957 | [18] 0.974 | [19] 0.956 | [20] 0.974 | [21] 0.899 | [22] 0.961 | [23] 0.93 | [24] 0.995 | [25] 0.861 | [26] 0.923 | [27] 0.948 | [28] 1.01 | [29] 0.962 | [30] 0.971 | [31] 0.955 | [32] 0.965 | [33] 0.931 | [34] 0.974 | [35] 0.879 | [36] 0.998 | [37] 0.95 | [38] 0.953 | [39] 0.955 | [40] 0.976 | [41] 1.01 | [42] 0.932 | [43] 0.93 | [44] 0.934 | [45] 0.912 | [46] 0.969 | [47] 0.972 | [48] 0.975 | [49] 0.988 | [50] 0.953 | [51] 0.963 | [52] 0.979 | [53] 0.962 | [54] 0.959 | [55] 0.908 | [56] 0.967 | [57] 0.937 | [58] 0.822 | [59] 1.01 | [60] 0.921 | [61] 0.967 | [62] 0.939 | [63] 0.923 | [64] 0.925 | [65] 0.96 | [66] 0.934 | [67] 0.968 | [68] 0.962 | [69] 0.963 | [70] 0.979 | [71] 0.964
